# According to PubChem BioAssay:
# Test: binders from COS7 lysate, DM2A8 probe, primary screen, torsin A project, cell lysate, small-molecule microarray, fluorescence 635/667 (AID 1065)
# Conditions: higher = more signal, COS7 lysate expressing mutant human TOR1A
row,SMILES,composite z-score
1,CC(C)c1ccc(NN2C(C(O)C(C)c3ccccc3)C=CC3C(=O)N(c4ccccc4)C(=O)C32)cc1 (stereo not given),1.04
2,Cc1ccc(S(=O)(=O)N2[C@@H](c3ccccc3)C(C(=O)O)=C[C@H]2C(C)(C)C)cc1,1.81
3,CCOC(=O)C1=CC[C@@H](c2ccccc2)N(S(=O)(=O)c2ccc(C)cc2)[C@@H]1C#N,-0.0258
4,COCCOC(=O)N1C(=O)[C@@]2(c3cc(C#CCC(C(=O)OC)C(=O)OC)ccc31)[C@H](C(=O)N1CCc3cc(OC)c(OC)cc3C1)[C@H]1C(=O)O[C@H](c3ccccc3)[C@H](c3ccccc3)N1[C@@H]2c1ccccc1OCCO,0.399
5,CN(C)CCCC[C@@H]1NC(=O)[C@H]2C[C@@H](C(=O)NCCCCCCNC(=O)CS)[C@@H](c3cccc(OCCO)c3)N2C1=O,0.447
6,COc1cc2c(cc1O)C(C)N(Cc1sc3ccccc3c1Cl)CC2 (stereo not given),-1.01
7,COCCOC(=O)N1C(=O)[C@@]2(c3cc(C#CCC(C(=O)OC)C(=O)OC)ccc31)[C@H](c1ccc(O)cc1)N1[C@H](c3ccccc3)[C@H](c3ccccc3)OC(=O)[C@H]1[C@@H]2C(=O)N1CCc2cc(OC)c(OC)cc2C1,0.838
8,CCOC(=O)C1=CCC(c2ccncc2)N(S(=O)(=O)c2ccc(C)cc2)C1 (stereo not given),-0.128
9,COC(=O)[C@@]1(Cc2ccc(F)cc2)[C@H]2c3cc(C(=O)N4CCCC4)n(Cc4ccc(C(F)(F)F)nc4)c3C[C@H]2CN1C(=O)c1ccccc1,-0.0219
10,CC(C)(C)OC(=O)CC[C@@]1(C(N)=O)N=C(c2ccc(OCCCO)cc2)O[C@@H]1c1ccccc1CN=[N+]=[N-],0.87
